PubChem BioAssay (NCATS)
Values without a mark were called inactive. For some of these results: Entries with a potency or affinity are not part of this list. Calls of active or inactive are those of the source. The rule behind the calls is not given here.

How the values were obtained:
[1] = Ebola virus entry assay, green fluorescence channel
[2] = Ebola virus entry assay, blue channel fluorescence
[3] = Ebola virus entry assay, ratio channel
[4] = Ebola virus entry assay, reporter ratio channel; Channel type: primary
Throughout, for efficacy: 0% is about no effect.

SMILES: CCN(CC)CCNc1ccc(CO)c2sc3ccccc3c(=O)c12
- efficacy [1]: 47.9%
- AC50 [2]: 17.8 µM (active)
- AC50 [3]: 14.1 µM (active)
- AC50 [4]: 14.1 µM (active)

SMILES: COC(=O)Nc1nc2ccc(S(=O)c3ccccc3)cc2[nH]1 (centres undefined)
- efficacy [1]: 35.9%
- AC50 [2]: 3.16 µM (active)
- AC50 [3]: 1.78 µM (active)
- AC50 [4]: 1.78 µM (active)

SMILES: O=C(CCCN1CC=C(n2c(=O)[nH]c3ccccc32)CC1)c1ccc(F)cc1
- efficacy [1]: 51%
- AC50 [2]: 17.8 µM (active)
- AC50 [3]: 17.8 µM (active)
- AC50 [4]: 17.8 µM (active)

SMILES: CCN(CC)CCOCCOC(=O)C1(c2ccccc2)CCCC1
- efficacy [1]: 62.4%
- AC50 [2]: 10 µM (active)
- AC50 [3]: 10 µM (active)
- AC50 [4]: 10 µM (active)

SMILES: CCN1CCCC(OC(=O)C(c2ccccc2)c2ccccc2)C1 (centres undefined)
- efficacy [1]: 26.3%
- AC50 [2]: 25.1 µM (active)
- AC50 [3]: 20 µM (active)
- AC50 [4]: 20 µM (active)

SMILES: CCC(C(=O)OCCN1CCOC(c2ccccc2)C1C)c1ccccc1 (centres undefined)
- efficacy [1]: 88.5%
- AC50 [2]: 22.4 µM (active)
- AC50 [3]: 28.2 µM (active)
- AC50 [4]: 28.2 µM (active)

SMILES: Cc1nc2n(c(=O)c1CCN1CCC(C(=O)c3ccc(F)cc3)CC1)CCS2
- efficacy [1]: 91.8%
- outcome [2]: inactive
- outcome [3]: inactive
- outcome [4]: inactive

SMILES: C[C@@H]1C[C@H]2[C@@H]3CCC4=CC(=O)C=C[C@]4(C)[C@@]3(Cl)[C@@H](O)C[C@]2(C)[C@@]1(OC(=O)c1ccco1)C(=O)CCl
- efficacy [1]: 39.8%
- AC50 [2]: 25.1 µM (active)
- AC50 [3]: 10 µM (active)
- AC50 [4]: 10 µM (active)

SMILES: CCN(CC)CCOC(=O)C(c1ccccc1)c1ccccc1
- efficacy [1]: 39%
- AC50 [2]: 20 µM (active)
- outcome [3]: inactive
- AC50 [4]: 39.8 µM (active)

SMILES: O=C1NC2CCCCN2C12CCN(CCCN1c3ccccc3CCc3ccc(Cl)cc31)CC2 (centres undefined)
- efficacy [1]: -203%
- AC50 [2]: 4.47 µM (active)
- AC50 [3]: 3.16 µM (active)
- AC50 [4]: 3.16 µM (active)

SMILES: O=C(Nc1ccc(Cl)cc1)Nc1ccc(Cl)c(C(F)(F)F)c1
- efficacy [1]: -174%
- AC50 [2]: 28.2 µM (active)
- AC50 [3]: 8.91 µM (active)
- AC50 [4]: 8.91 µM (active)

SMILES: CCOC(=O)Cn1cccc1-c1nc(-c2ccc(OC)cc2)c(-c2ccc(OC)cc2)s1
- efficacy [1]: 34.5%
- AC50 [2]: 0.708 µM (active)
- AC50 [3]: 0.708 µM (active)
- AC50 [4]: 0.708 µM (active)

SMILES: Cc1oc(-c2ccccc2)nc1CCC(=O)c1ccc(CC2SC(=O)NC2=O)cc1 (centres undefined)
- efficacy [1]: 43.2%
- outcome [2]: inactive
- outcome [3]: inactive
- outcome [4]: inactive

SMILES: CCOC(=O)N1CCC(Nc2ccc(Cl)cc2N)CC1
- efficacy [1]: 119%
- AC50 [2]: 39.8 µM (active)
- outcome [3]: inactive
- AC50 [4]: 39.8 µM (active)

SMILES: CCO[C@@H]1O[C@H](C(COCc2ccccc2)OCc2ccccc2)[C@H](OCc2ccccc2)[C@H]1O (some centres undefined)
- efficacy [1]: 70%
- AC50 [2]: 31.6 µM (active)
- AC50 [3]: 15.8 µM (active)
- AC50 [4]: 15.8 µM (active)

SMILES: Cc1cccc(N(C)C(=S)Oc2ccc3c(c2)C2CCC3C2)c1 (centres undefined)
- efficacy [1]: 40.9%
- AC50 [2]: 39.8 µM (active)
- outcome [3]: inactive
- AC50 [4]: 39.8 µM (active)
